We go through 68 molecules from PubChem BioAssay AID504832 (National Center for Advancing Translational Sciences (NCATS), 2011).

In all, about 310,000 compounds went through this assay and about 18,000 (5.8%) were called active. A call without a number means that no potency is given here. Roughly 22% stayed inconclusive and do not appear here. The sample as a whole holds a higher share of actives than the screen did. A number with no mark means an inactive call. Calls follow the shape of the dose curve; as a rule, active = well fitted inhibition curve with a large enough effect; inconclusive = small, poorly fitted or top-dose-only effect, or another doubt; inactive = no such curve, though single readings can be large or run the other way.
Potency is read from the fitted curve at half-maximal effect.

The assay in a line: Primary qHTS for delayed death inhibitors of the malarial parasite plastid, 48 hour incubation. To be noted: P. falciparum luciferase growth in erythrocytes; series mostly up to 28.7 µM. The essentials: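 Firefly luciferase activity from engineered P. falciparum reports growth; inhibitors lower the luminescent signal. Cultures contained 2% hematocrit erythrocytes at 0.1% final parasitemia.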
For orientation: qHTS replaces the single test concentration by a dilution series.
Regarding `CC(=O)Nc1ccc(S(=O)(=O)N2CCC(C(=O)NC3CC3)CC2)cc1`, the Potency result was “inactive”.

As to `O=C(CCSc1ccccc1)N1CCN(c2ccccc2F)CC1`, the Potency result was “inactive”.

In the case of `Cc1ccc(CN(C)Cc2cc(=O)oc3cc(C)c(Cl)cc23)cc1`, the Potency entry was “inactive”.

Turning to `CC(=O)N1CCCc2cc(S(=O)(=O)N3CCCC(C(=O)NCc4ccc(Cl)cc4)C3)ccc21` (stereo not drawn), the Potency result is “inactive”.

Turning to `CC(C)CCN(C(=O)c1csnn1)C(C(=O)NC1CCCC1)c1ccccc1` (stereo not drawn), the Potency entry is “inactive”.

Turning to `COc1ccc(/C(C)=N\NC(=O)c2ccc(-c3ccccc3)cc2)c(F)c1`, the Potency entry is “inactive”.

Consider `S=C(NCC1CCCO1)N1CCN(c2ccc(Cl)c(Cl)c2)CC1` (stereo not drawn), for which the Potency entry was “inactive”.

Turning to `Cc1ccc(CC(=O)Nc2ccc(S(=O)(=O)N3CCOCC3)cc2)cc1C`, the Potency was 9.28 µM (active).

On to `C=CCn1c(SCC(=O)Nc2ccc(NC(C)=O)cc2)nc2sc(C)c(C)c2c1=O`, for which the Potency result was “inactive”.

On to `O=[N+]([O-])c1ccc(N2CCN(CC(O)COc3ccccc3)CC2)cc1` (stereo not drawn), for which the Potency entry was “inactive”.

In the case of `Cc1ccc(S(=O)(=O)N2CCN(C)CC2)cc1C(=O)NC1CCCCC1`, the Potency result was “inactive”.

`CCOC(=O)c1cc(-c2ccccc2C)n(Cc2cc(C)no2)n1`: the Potency entry is “inactive”.

Regarding `NC(=O)C(Cc1ccccc1)NC(=O)C12CC3CC(CC(C3)C1)C2` (stereo not drawn), the Potency entry is “inactive”.

Consider `COC(=O)CNC(=O)c1cc(-c2ccncc2)nc2ccccc12`, for which the Potency result is “inactive”.

On to `CCCSc1nc(NCc2ccco2)c2c3c(sc2n1)COC(C)(CC)C3` (stereo not drawn), for which the Potency was 9.28 µM (active).

For `O=C(O)[C@@H]1CCCN1c1ncnc2sc3c(c12)CCC3`, the Potency entry was “inactive”.

For the molecule `O=C(CSc1nnc(-c2cccs2)n1Cc1ccccc1)N1CCc2ccccc2C1`, the Potency was 6.57 µM (active).

Take `CN(C(=O)CC1C(=O)NCCN1Cc1ccc(F)cc1Cl)C1CCCCC1` (stereo not drawn): the Potency is 11.7 µM (active).

As to `c1ccc(Cc2cc[n+](Cc3ccccc3)cc2)cc1`, the Potency was 1.17 µM (active).

As to `CN(CC(=O)Nc1ccc(F)c(F)c1F)C(=O)C1CC(=O)N(C2CCCC2)C1` (stereo not drawn), the Potency entry is “inactive”.

On to `C=CCOc1cccc(CNn2cn[nH]c2=S)c1`, for which the Potency entry was “inactive”.

With `CCn1c(=S)sc2c(=O)n(CC(=O)Nc3ccc(OC)cc3)c(C)nc21`, the Potency entry is “inactive”.

On to `O=C(NCc1cccs1)c1ccc(CS(=O)Cc2ccccc2Cl)o1` (stereo not drawn), for which the Potency entry is “inactive”.

As for `COc1ccccc1NC(=O)CSc1nnc(Cc2cccn2C)n1-c1ccc(F)cc1`, the Potency is 10.4 µM (active).

On to `CCN(CC(=O)NCC(=O)Nc1cccc(C)c1C)Cc1ccccc1`, for which the Potency result was “inactive”.

For `COc1cccc(NC(=O)CN(C)C(=O)CSCc2nc3scc(-c4cccs4)c3c(=O)[nH]2)c1`, the Potency result is “inactive”.

Take `COc1ccc(C(=O)NC2CCN(C(=O)Nc3ccc(F)cc3)CC2)cc1`: the Potency result is “inactive”.

In the case of `Cn1c(=O)n(C)c2cc(S(=O)(=O)Nc3ccc(F)cc3)ccc21`, the Potency entry was “inactive”.

Regarding `COc1ccccc1N(C)S(=O)(=O)c1ccc(Cl)c(C(=O)Nc2ccncc2)c1`, the Potency is 8.28 µM (active).

With `Cc1cc(NC(=O)CSC2=NS(=O)(=O)c3cc(Cl)ccc3N2)no1`, the Potency entry is “inactive”.

Regarding `CCN(CC(=O)NCCCN1CCOCC1)S(=O)(=O)c1cc(Cl)ccc1Cl`, the Potency result is “inactive”.

For `CCN(CC)c1ccc([N+](=O)[O-])c2cccnc12`, the Potency result is “inactive”.

Regarding `Cc1cc(CNC(=O)c2cccc([N+](=O)[O-])c2)c2ccccc2n1`, the Potency entry was “inactive”.

In the case of `CCN1/C(=C/c2ccc3ccc(C)cc3[n+]2CC)Sc2ccccc21`, the Potency was 1.17 µM (active).

For `Cc1ccccc1-c1cc(C(=O)NCC2CC2)n(CC2CC(c3cccnc3)=NO2)n1` (stereo not drawn), the Potency entry is “inactive”.

`CN1CCc2ccccc2C1Cc1ccccc1NC(=O)c1sc2ccccc2c1Cl` (stereo not drawn): the Potency was 8.28 µM (active).

For the molecule `CC(C)(C)n1nnnc1C(c1ccc2ncccc2c1)N1CCSCC1` (stereo not drawn), the Potency was 9.28 µM (active).

For `O=C(COc1ccc(Cl)cc1)NCCS(=O)(=O)N1CCN(c2ccc(F)cc2)CC1`, the Potency result was “inactive”.

As for `N#Cc1ccc(C(c2ccc(C#N)cc2)n2cncn2)cc1`, the activity change, negative = inhibition was -10.5% [at 12.8 µM].

With `COc1ccccc1CNC(=O)c1ccc(CS(=O)(=O)c2ccccc2)o1`, the Potency entry was “inactive”.

On to `O=C(Nc1cc(S(=O)(=O)N2CCOCC2)ccc1OCC(F)(F)F)c1ccc(N2CCCC2=O)cc1`, for which the Potency entry was “inactive”.

Regarding `Cn1cc[n+](C)c1COc1ccc(C=O)cc1`, the Potency entry is “inactive”.

`Clc1ccc(Nc2ncnc3c2nnn3Cc2ccccc2)cc1`: the Potency result is “inactive”.

In the case of `COC(=O)C1=C(C)N(C)C(=S)NC1c1ccccc1` (stereo not drawn), the Potency entry is “inactive”.

As for `CN1CCN(c2ccc(S(=O)(=O)Nc3ccccc3)cc2[N+](=O)[O-])CC1`, the Potency result is “inactive”.

`CN(CC(=O)Nc1cccc(F)c1)C(=O)C1=COCCO1`: the Potency entry was “inactive”.

With `Cc1c(Cl)cccc1NC(=O)CSc1ccc(-c2cccnc2)nn1`, the Potency result is “inactive”.

Take `COc1ccc(Cl)cc1C(=O)NCC#N`: the Potency result was “inactive”.

In the case of `N#Cc1ccc(CN2CCN(CC(=O)Nc3ccccc3C(=O)NC3CC3)CC2)cc1`, the Potency result was “inactive”.

On to `CS(=O)(=O)N1CCCC(C(=O)Nc2ccccc2C(F)(F)F)C1` (stereo not drawn), for which the Potency entry was “inactive”.

Consider `COc1ccccc1CCNC(=O)c1c(C)nn(CC(C)C)c1Cl`, for which the Potency result is “inactive”.

For `CCN1CCN(c2ccc(S(=O)(=O)N3CCCCC3)cc2NC(=O)Cc2c(Cl)cccc2Cl)CC1`, the Potency result was “inactive”.

Regarding `O=C(O)c1cc([N+](=O)[O-])c(Nc2cccc3ccccc23)c([N+](=O)[O-])c1`, the Potency result is “inactive”.

On to `COC(=O)C(C)Oc1ccc2c(c1)O/C(=C\c1cccc(Br)c1)C2=O` (stereo not drawn), for which the Potency is 13.1 µM (active).

For the molecule `O=C(Nc1ccccc1)OCc1cn(-c2ccc(Cl)cc2)nn1`, the Potency result was “inactive”.

Consider `Oc1cc2c(cc1CN1CCN(c3ccccc3)CC1)OCO2`, for which the Potency entry was “inactive”.

With `CCCCC(=O)Nc1nc(C)c(-c2csc(Nc3ccc(Cl)cc3)n2)s1`, the Potency is 4.65 µM (active).

For the molecule `Cc1ccc(NC(=O)C(CC(=O)O)C2CCCO2)c(C)c1` (stereo not drawn), the Potency entry was “inactive”.

In the case of `CCC(C)n1c(-c2cc(OC)c(OC)c(OC)c2)nc2nc3ccccc3nc21` (stereo not drawn), the Potency was 13.1 µM (active).

In the case of `CS(=O)(=O)Nc1ccc(C2=NN(S(C)(=O)=O)C(c3cccs3)C2)cc1` (stereo not drawn), the Potency result is “inactive”.

Turning to `COc1cccc(-n2c(=S)sc3c(=O)n(-c4ccccc4C)c(SCC(=O)O)nc32)c1`, the Potency result is “inactive”.

As for `O=S(=O)(NC1CC1)c1ccc(Cl)cc1`, the Potency result was “inactive”.

Turning to `Cc1c(Cl)cccc1NC(=O)CCC(=O)N/N=C/c1ccco1`, the Potency result was “inactive”.

Regarding `CC1CCCC(NC(=O)c2cc(S(=O)(=O)N3CCCCC3)ccc2Cl)C1C` (stereo not drawn), the Potency was 13.1 µM (active).

As for `C#CC(CCN1CCCCC1)(OC)c1ccccc1` (stereo not drawn), the Potency result was “inactive”.

For the molecule `N/C(=N\OC(=O)/C=C/c1ccccc1)c1ccc(Br)cc1`, the Potency result is “inactive”.

For the molecule `COc1ccc(C(=O)Nc2ccc(NC(=O)C(C)C)nc2)cc1`, the Potency entry is “inactive”.

With `CSCc1nnc(NC(=O)c2ccc(S(=O)(=O)N3CCCCC3C)cc2)o1` (stereo not drawn), the Potency result was “inactive”.
